A number with no mark means an inactive call. For some of these results: Measured potencies and affinities stand elsewhere. Active and inactive are the calls of the source. Unless noted, no rule for the calls is given here.

These results are taken from PubChem BioAssay.

A short description of assay [1]: antimalarial activity against Dd2 strain (AID 2302;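 active = growth inhibition above 50% at the single 2 µM test dose, taken to imply half-maximal potency below 2 µM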;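 also: 0% = DMSO untreated growth and 100% = chloroquine plus artemisinin killed control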). The note with it: P. falciparum Dd2 in RBCs, LDH growth readout, 72 h; at 2 µM; hits give high values.
Assay [2] can be described thus: HepG2 cytotoxicity, primary screen, cytotoxicity control for P. falciparum antimalarial project, cell-based, ATP luminescence (AID 2303;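 active = inhibition above 50%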;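 also: 0% = DMSO wells and 100% = digitonin-killed cells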). Conditions: HepG2 viability, 24-48 h, at 10 µM, hits give high values.
Assay [3] has as its target L-lactate dehydrogenase (Plasmodium falciparum (isolate CDC / Honduras)) (UniProt Q27743). Nature of the assay: PfLDH activity inhibition – cell lysate, 3D7 strain, counter-screen for P. falciparum growth inhibition project (AID 2304).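 Also: 0% = vehicle and 100% = reference inhibitor.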 The note with it: P. falciparum 3D7 crude extract, LDH APAD/NBT absorbance; at 2 µM; hits give high values. A general note: A counterscreen serves to expose hits that act by an unwanted route or on another target.

Assay [4] is described as follows: inhibition of 3D7 malaria parasite growth – strain 3D7 (AID 2306).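 Also: 0% = DMSO wells and 100% = chloroquine plus artemisinin control wells.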 The note with it: P. falciparum 3D7 erythrocytic growth, LDH absorbance, 72 h; at 2 µM; hits give high values.
Assay [5] addresses Calcium-dependent protein kinase 1 (Plasmodium falciparum (isolate 3D7)) (UniProt P62344). Description: PfCDPK1 kinase inhibitors, biochemical, TCAMS library (AID 1159585; cut-off not given, nearly all actives have IC50 up to about 0.98 µM;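 also: inhibitors leave more ATP so luminescence rises with inhibition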). Conditions: recombinant PfCDPK1, Kinase-Glo ATP depletion luminescence.
The target in assay [6] is Plasmodium falciparum protein kinase 6 (PK6, PF3D7_1337100) (UniProt Q8IDW1). Nature of the assay: PfPK6 kinase inhibitors, biochemical, TCAMS library (AID 1159586). The note with it: recombinant PfPK6, Kinase-Glo ATP depletion luminescence. In general terms: Kinase-Glo reads ATP consumption through a luciferase reaction.
Sequence of Plasmodium falciparum protein kinase 6 (PK6, PF3D7_1337100) (Q8IDW1 1-305): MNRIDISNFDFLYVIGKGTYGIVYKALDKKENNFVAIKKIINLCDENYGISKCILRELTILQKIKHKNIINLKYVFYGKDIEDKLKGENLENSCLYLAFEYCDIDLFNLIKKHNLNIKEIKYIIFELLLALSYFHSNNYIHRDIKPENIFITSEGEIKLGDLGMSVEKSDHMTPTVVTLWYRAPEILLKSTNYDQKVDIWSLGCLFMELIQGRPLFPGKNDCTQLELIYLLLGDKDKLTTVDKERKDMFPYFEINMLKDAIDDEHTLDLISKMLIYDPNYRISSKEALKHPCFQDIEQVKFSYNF
Assay [7] deals with Protein kinase 7 (PK7), Plasmodium falciparum 3D7 (PF3D7_0213400) (UniProt Q7YTF7). Description: inhibition of Plasmodium PK7 catalytic activity – biochemical, TCAMS antimalarial set, Kinase-Glo luminescence (AID 1159587). Conditions: recombinant PfPK7, Kinase-Glo ATP depletion luminescence.
Sequence of Protein kinase 7 (PK7), Plasmodium falciparum 3D7 (PF3D7_0213400) (Q7YTF7 1-343): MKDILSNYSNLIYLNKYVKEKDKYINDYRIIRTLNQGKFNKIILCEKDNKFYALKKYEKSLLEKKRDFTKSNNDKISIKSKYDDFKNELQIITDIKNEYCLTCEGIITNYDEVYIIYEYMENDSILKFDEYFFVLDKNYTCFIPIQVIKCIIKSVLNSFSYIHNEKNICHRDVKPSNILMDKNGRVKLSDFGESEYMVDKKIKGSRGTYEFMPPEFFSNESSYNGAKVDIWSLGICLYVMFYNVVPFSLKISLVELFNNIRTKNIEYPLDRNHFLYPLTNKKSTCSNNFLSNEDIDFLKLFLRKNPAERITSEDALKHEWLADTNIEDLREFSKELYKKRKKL
Assay [8] deals with Calcium-dependent protein kinase 4 (Plasmodium falciparum (isolate 3D7)) (UniProt Q8IBS5). Description: PfCDPK4 kinase inhibitors, biochemical, TCAMS library (AID 1159588; cut-off not given, nearly all actives have IC50 up to about 0.91 µM). Conditions: recombinant PfCDPK4, Kinase-Glo ATP depletion luminescence.
Sequence of Calcium-dependent protein kinase 4 (Plasmodium falciparum (isolate 3D7)) (Q8IBS5 whole entry, looked up): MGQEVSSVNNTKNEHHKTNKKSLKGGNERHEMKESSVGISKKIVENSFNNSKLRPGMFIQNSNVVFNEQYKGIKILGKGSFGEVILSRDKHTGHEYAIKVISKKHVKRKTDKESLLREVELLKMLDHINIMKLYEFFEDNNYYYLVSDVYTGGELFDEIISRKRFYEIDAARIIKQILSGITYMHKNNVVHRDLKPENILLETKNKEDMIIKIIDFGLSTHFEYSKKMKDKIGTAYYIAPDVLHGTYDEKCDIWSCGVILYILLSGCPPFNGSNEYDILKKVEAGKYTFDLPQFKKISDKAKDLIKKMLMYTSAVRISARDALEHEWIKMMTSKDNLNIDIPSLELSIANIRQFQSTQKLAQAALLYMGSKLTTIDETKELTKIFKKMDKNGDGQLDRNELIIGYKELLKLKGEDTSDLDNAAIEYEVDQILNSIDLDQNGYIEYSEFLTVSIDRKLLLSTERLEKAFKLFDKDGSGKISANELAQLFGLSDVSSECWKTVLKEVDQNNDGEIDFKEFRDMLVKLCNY

Sequence of Calcium-dependent protein kinase 1 (Plasmodium falciparum (isolate 3D7)) (P62344 whole entry, looked up): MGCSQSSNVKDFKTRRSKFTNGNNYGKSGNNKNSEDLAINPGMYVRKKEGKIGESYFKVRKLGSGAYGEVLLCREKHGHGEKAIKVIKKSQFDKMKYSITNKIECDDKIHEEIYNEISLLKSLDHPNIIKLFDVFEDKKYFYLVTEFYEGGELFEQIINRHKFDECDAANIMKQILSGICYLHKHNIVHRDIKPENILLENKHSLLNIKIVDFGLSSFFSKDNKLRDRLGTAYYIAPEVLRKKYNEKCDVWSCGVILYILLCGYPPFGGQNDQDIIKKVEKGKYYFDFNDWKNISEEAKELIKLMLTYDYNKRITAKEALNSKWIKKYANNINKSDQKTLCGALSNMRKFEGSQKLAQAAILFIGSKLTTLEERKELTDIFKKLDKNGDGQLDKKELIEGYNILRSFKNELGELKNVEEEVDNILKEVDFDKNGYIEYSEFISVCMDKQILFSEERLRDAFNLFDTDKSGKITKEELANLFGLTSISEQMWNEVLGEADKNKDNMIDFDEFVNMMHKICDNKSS
Sequence of L-lactate dehydrogenase (Plasmodium falciparum (isolate CDC / Honduras)) (Q27743 whole entry, looked up): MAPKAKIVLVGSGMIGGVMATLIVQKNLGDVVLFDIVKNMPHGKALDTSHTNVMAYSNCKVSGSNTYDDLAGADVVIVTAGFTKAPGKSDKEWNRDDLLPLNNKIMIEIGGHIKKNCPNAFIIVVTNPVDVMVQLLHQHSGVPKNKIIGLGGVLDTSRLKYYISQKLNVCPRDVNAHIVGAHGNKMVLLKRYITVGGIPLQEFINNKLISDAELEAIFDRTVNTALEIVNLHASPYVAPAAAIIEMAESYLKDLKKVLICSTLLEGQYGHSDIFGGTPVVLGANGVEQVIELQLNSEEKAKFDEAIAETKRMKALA

Broadly, the inhibition is the change of the read-out against control, counted positive when it falls. In the case of `CN(C)CCCNc1ccnc2cc(Cl)ccc12`, the growth inhibition in assay [1] and in assay [4] was 100% (active) each time. Also, the inhibition in assay [2] was 10%; in assay [3] it was 4%. Besides, the outcome in assay [5], in assay [6], in assay [7] and in assay [8] was inactive.
Turning to `CCCCCCCCc1c(C)[nH]c(C)c(I)c1=O`, the growth inhibition in assay [1] was 77% (active); in assay [4], 91% (active). Also, the inhibition in assay [2] was 5%; in assay [3] it was 4%. Further, the outcome in assay [5], in assay [6], in assay [7] and in assay [8] was inactive.
Consider `O=C(Nc1cccc(CN2CCCN(Cc3ccccc3)CC2)c1)c1ccc(Cl)c(Cl)c1`, for which the growth inhibition in assay [1] is 16%; in assay [4], 95% (active). Also, the inhibition in assay [2] is 23%; in assay [3] it was -6%. For the same molecule, the result in assay [5], in assay [6], in assay [7] and in assay [8] was inactive.
Turning to `Cc1cccc2[nH]c(-c3cccc(-c4cccc(NC(=O)c5cccnc5Cl)c4)c3)nc12`, the values for the growth inhibition in assay [1] and in assay [4] were 32% and 97% (active), respectively. Further, the results for the inhibition in assay [2] and in assay [3] were -1% and 0%, respectively. The outcome in assay [5], in assay [6], in assay [7] and in assay [8] was inactive.
For the molecule `Cc1ccc(C(=O)Nc2cccc(CN3CCCN(Cc4ccc(O)cc4)CC3)c2)cc1`, the figures for the growth inhibition in assay [1] and in assay [4] were 5% and 88% (active), respectively. The inhibition in assay [2] is -4%; in assay [3], -3%. In addition, the outcome in assay [5], in assay [6], in assay [7] and in assay [8] was inactive.
For the molecule `Clc1ccc(CNc2nc(NCCc3cnc[nH]3)nc(N3CCCC4CCCCC43)n2)cc1` (stereo not given), the growth inhibition in assay [1] is 100% (active); in assay [4] it was 101% (active). Besides, the inhibition in assay [2] was 10%; in assay [3], 4%. Moreover, the result in assay [5], in assay [6], in assay [7] and in assay [8] was inactive.
For the molecule `Cc1ccc(F)c(OC2CCN(c3ccc(C(=O)NC4CC4)cn3)CC2)c1`, the figures for the growth inhibition in assay [1] and in assay [4] were 72% (active) and 92% (active), respectively. For the same molecule, the inhibition is 10% in assay [2] and -2% in assay [3]. Moreover, the result in assay [5], in assay [6], in assay [7] and in assay [8] was inactive.
Regarding `Cn1nccc1C(=O)NCCNCc1ccc(-c2ccc(-c3nc4ccc(C(F)(F)F)cc4[nH]3)s2)cc1`, the growth inhibition is 99% (active) in assay [1] and 101% (active) in assay [4]. Besides, the inhibition in assay [2] is 48%; in assay [3], -5%. Besides, the outcome in assay [5], in assay [6], in assay [7] and in assay [8] was inactive.
Turning to `O=C(C1CCN(c2nnnn2-c2ccccc2)CC1)N1CCc2ccccc2C1`, the growth inhibition in assay [1] and in assay [4] was 97% (active) throughout. Moreover, the inhibition in assay [2] was -7%; in assay [3], -9%. In addition, the result in assay [5], in assay [6], in assay [7] and in assay [8] was inactive.
For `O=C(/C=C/c1ccc(Cl)c(Cl)c1)NC1CCN(Cc2ccc(O)cc2)C1` (stereo not given), the growth inhibition in assay [1] was 4%; in assay [4], 97% (active). In addition, the inhibition in assay [2] was 15%; in assay [3], -1%. Besides, the outcome in assay [5], in assay [6], in assay [7] and in assay [8] was inactive.
On to `CC12CN3CC(C)(CN(C1)C3c1cc(Br)ccc1O)C2O` (stereo not given), for which the growth inhibition is 2% in assay [1] and 98% (active) in assay [4]. Further, the figures for the inhibition in assay [2] and in assay [3] were 5% and -3%, respectively. Further, the outcome in assay [5], in assay [6], in assay [7] and in assay [8] was inactive.
As to `c1ccc(OCCCCN2CCCCC2)cc1`, the growth inhibition in assay [1] was 1%; in assay [4], 95% (active). The inhibition was 2% in assay [2] and -11% in assay [3]. Also, the outcome in assay [5], in assay [6], in assay [7] and in assay [8] was inactive.
Consider `COc1cc2nc(NCCc3ccccc3)nc(NCCCc3ccccc3)c2cc1OC`, for which the growth inhibition in assay [1] and in assay [4] was 101% (active) in each case. For the same molecule, the figures for the inhibition in assay [2] and in assay [3] were 21% and 2%, respectively. Moreover, the outcome in assay [5], in assay [6], in assay [7] and in assay [8] was inactive.
As for `Cc1ccc2c(NN=CC=Cc3ccccc3)cc(C)nc2c1`, the growth inhibition in assay [1] was 13%; in assay [4], 92% (active). For the same molecule, the figures for the inhibition in assay [2] and in assay [3] were 3% and 6%, respectively. The result in assay [5], in assay [6], in assay [7] and in assay [8] was inactive.
On to `CCN(CC)CCCN(C(=O)c1cc2c(C)nn(-c3ccccc3)c2s1)c1nc(-c2ccc(OC)cc2)cs1`, for which the growth inhibition was 32% in assay [1] and 89% (active) in assay [4]. For the same molecule, the inhibition in assay [2] was 12%; in assay [3] it was -7%. Besides, the outcome in assay [5], in assay [6], in assay [7] and in assay [8] was inactive.
Turning to `CCN(CC)CCCN(Cc1ccc(-c2ccc(C(F)(F)F)cc2)cc1)C(=O)Cn1c(SCc2cccc(F)c2F)cc(=O)c2ccccc21`, the growth inhibition in assay [1] was 82% (active); in assay [4], 87% (active). Moreover, the inhibition is 45% in assay [2] and 7% in assay [3]. Further, the outcome in assay [5], in assay [6], in assay [7] and in assay [8] was inactive.
In the case of `Cc1cccc2[nH]c(-c3cccc(-c4cccc(NC(=O)Nc5ccc(Cl)cc5)c4)c3)nc12`, the growth inhibition in assay [1] is 94% (active); in assay [4], 100% (active). For the same molecule, the inhibition in assay [2] was 23%; in assay [3], -2%. Also, the result in assay [5], in assay [6], in assay [7] and in assay [8] was inactive.
In the case of `Cn1c(/C=C/C(=O)NC2CCC(CCN3CCc4ccc(C#N)cc4CC3)CC2)cc2ccccc21` (stereo not given), the figures for the growth inhibition in assay [1] and in assay [4] were 29% and 101% (active), respectively. For the same molecule, the results for the inhibition in assay [2] and in assay [3] were 15% and -1%, respectively. The result in assay [5], in assay [6], in assay [7] and in assay [8] was inactive.
For `O=C(NCc1ccccc1)Nc1ccc(-c2ccc(-c3nc4ccc(C(F)(F)F)cc4[nH]3)cc2)cc1`, the growth inhibition was 23% in assay [1] and 99% (active) in assay [4]. In addition, the inhibition in assay [2] is 40%; in assay [3] it was 4%. For the same molecule, the result in assay [5], in assay [6], in assay [7] and in assay [8] was inactive.
With `CN1CCC(N2CCC(Oc3cccc(C(=O)NCCCC4CCCC4)c3)CC2)CC1`, the growth inhibition in assay [1] was 48%; in assay [4], 101% (active). The inhibition in assay [2] is 41%; in assay [3], -3%. Besides, the result in assay [5], in assay [6], in assay [7] and in assay [8] was inactive.
